# Compound activity as filed in PubChem BioAssay.
# A selection: hits, their analogues and other compounds. The true share with any hit is near 5.7%.
# L3MBTL1 block – L3MBTL1 (human) inhibition; AlphaScreen L3MBTL1–H3K9me1 peptide binding; AID 485360; Potency, µM (doses to about 57.1 µM), most hits filed as inhibitors; 230,000 compounds, 0.66% hits; also: nearly all actives have a fitted effect of over 60% in size
#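 AlphaScreen assay: L3MBTL1 (50 nM final) was preincubated 30 min at room temperature with biotinylated H3(1-15)K9me1 peptide (75 nM final), then 30 min with library compounds; streptavidin donor and nickel chelate acceptor beads (10 ug/mL final) added, 30 min dark.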
# HP1b binding inh – inhibitors of HP1-beta chromodomain binding to methylated histone tails. 390,000 compounds, 0.56% hits. Potency, µM (titrated, usually from 114 µM), hits mostly inhibitors. AID 540317. P83916. AlphaScreen HP1-beta / biotin-H3K9me3 peptide binding; also: nearly all actives have a fitted effect of over 70% in size
#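 AlphaScreen: HP1-beta (50 nM) preformed 30 min with biotin-H3(1-18)K9me3 peptide (50 nM) in PBS pH 7.4, 0.01% Tween-20. Compound added for 30 min at RT, then streptavidin donor/nickel chelate acceptor beads (10 ug/mL) for 30 min.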
# KDM4E inh – inhibitors of human JMJD2E histone demethylase. B2RXH2. JMJD2E catalytic domain, FDH-coupled NADH fluorescence (FDH is formaldehyde dehydrogenase). Potency, µM (highest dose often 57.1 µM), actives largely listed as inhibitors. 230,000 compounds, 1.6% hits; active = well fitted inhibition curve with a large enough effect, not every such curve was filed as active; inconclusive = small, poorly fitted or top-dose-only effect, or another doubt; inactive = no such curve, though single readings can be large or run the other way; also: nearly all actives have a fitted effect of over 50% in size
# JMJD2A Tudor inh – inhibitors of human JMJD2A Tudor domain. 390,000 compounds, 4.4% hits. AlphaScreen JMJD2A-Tudor / H3K4me3 peptide binding. AID 504339. Potency, µM (doses to about 114 µM), most hits filed as inhibitors; also: nearly all actives have a fitted effect of over 50% in size
# BAZ2B inh – BAZ2B (human) inhibition. AlphaScreen BAZ2B-H3K14Ac peptide displacement. Potency, µM (top dose mostly 114 µM), actives largely listed as inhibitors. 360,000 compounds, 4.4% hits. AID 504333; also: nearly all actives have a fitted effect of over 60% in size
# Target sequence (Q9UIF8 whole entry, looked up): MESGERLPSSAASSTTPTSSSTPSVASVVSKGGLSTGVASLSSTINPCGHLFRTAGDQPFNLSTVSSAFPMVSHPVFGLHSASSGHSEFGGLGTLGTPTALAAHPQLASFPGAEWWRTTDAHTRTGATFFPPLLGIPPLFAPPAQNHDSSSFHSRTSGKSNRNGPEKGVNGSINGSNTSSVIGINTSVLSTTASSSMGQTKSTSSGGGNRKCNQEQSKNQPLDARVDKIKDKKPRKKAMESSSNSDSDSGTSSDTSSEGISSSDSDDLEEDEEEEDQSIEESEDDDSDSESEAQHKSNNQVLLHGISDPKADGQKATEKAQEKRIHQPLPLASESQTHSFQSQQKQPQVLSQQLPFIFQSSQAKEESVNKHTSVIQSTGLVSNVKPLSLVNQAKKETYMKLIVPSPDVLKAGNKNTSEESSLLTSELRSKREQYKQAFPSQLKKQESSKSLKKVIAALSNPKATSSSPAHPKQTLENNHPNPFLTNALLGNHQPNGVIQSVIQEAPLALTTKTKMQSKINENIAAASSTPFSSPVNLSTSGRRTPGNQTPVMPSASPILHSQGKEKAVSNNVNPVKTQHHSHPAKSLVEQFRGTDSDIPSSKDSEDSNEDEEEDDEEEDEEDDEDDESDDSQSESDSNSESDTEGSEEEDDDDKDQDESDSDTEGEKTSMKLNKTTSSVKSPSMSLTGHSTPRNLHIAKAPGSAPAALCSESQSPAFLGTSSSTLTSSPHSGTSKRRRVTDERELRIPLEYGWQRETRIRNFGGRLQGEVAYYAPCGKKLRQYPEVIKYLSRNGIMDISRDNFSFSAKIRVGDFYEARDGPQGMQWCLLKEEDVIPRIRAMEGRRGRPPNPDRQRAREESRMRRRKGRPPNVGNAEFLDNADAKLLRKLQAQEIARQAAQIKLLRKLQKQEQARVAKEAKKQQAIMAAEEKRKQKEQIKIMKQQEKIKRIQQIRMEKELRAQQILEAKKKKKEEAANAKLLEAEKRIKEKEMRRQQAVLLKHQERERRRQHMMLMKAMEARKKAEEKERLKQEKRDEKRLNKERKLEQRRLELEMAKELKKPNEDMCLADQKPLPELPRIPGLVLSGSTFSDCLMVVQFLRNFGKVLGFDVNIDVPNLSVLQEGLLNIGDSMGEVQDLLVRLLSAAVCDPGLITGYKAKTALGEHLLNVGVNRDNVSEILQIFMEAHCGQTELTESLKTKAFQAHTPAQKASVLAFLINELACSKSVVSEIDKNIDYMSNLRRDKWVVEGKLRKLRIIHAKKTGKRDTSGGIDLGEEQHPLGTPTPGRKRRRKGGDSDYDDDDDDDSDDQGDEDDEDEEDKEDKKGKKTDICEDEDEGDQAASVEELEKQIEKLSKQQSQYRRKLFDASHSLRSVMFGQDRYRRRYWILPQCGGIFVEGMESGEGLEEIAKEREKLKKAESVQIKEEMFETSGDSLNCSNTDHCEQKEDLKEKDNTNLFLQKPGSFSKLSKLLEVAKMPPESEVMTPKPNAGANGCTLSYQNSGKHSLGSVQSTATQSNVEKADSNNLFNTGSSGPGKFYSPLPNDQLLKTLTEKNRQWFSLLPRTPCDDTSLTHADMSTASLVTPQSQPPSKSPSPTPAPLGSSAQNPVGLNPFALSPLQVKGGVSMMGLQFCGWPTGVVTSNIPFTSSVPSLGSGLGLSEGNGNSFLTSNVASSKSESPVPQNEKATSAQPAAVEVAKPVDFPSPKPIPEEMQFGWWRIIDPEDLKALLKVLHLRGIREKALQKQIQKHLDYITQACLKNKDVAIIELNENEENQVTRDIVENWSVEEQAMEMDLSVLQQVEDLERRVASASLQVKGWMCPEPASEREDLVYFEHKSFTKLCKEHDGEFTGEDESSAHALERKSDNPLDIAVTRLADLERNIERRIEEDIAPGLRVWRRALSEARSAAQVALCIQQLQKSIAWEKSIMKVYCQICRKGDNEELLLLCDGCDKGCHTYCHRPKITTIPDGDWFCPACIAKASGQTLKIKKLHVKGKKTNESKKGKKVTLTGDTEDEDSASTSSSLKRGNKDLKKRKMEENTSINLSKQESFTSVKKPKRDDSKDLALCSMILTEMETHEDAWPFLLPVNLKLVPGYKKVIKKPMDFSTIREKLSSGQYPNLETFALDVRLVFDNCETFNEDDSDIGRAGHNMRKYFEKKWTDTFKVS
#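 Protein-peptide AlphaScreen: BAZ2B 50 nM, b-H3K14Ac 50 nM, 1x PBS pH 7.4 + 0.01% Tween-20. Preincubation 30 min RT; cpd 30 min RT (top 110 uM); beads 20 min RT, light-protected.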
# PI5P4Ka inh – blocks human PI5P4K alpha kinase activity; max response, %; 330,000 compounds, 1.2% hits; P48426; PI5P4Kalpha enzyme, ADP-Glo luminescence, 60 min; stronger effect = lower value; active = max response of -50% or lower; inconclusive = between -30% and -50%; inactive = -30% or higher; also: value at the top dose of about 77 µM
#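 Reactions run in 0.038 M HEPES pH 7.4, 0.28 mM EGTA, 0.1% CHAPS and 5% DMSO, with PI5P4Kalpha, substrate, compound and 5 microM ATP final, one hour at room temperature. Readout is ADP-Glo luminescence.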
# A number is an active result; - = inactive; ? = inconclusive; . = not tested or not shown; [ ] = dose if it differs, or a comment. Unless noted, calls follow the shape of the dose curve; as a rule, active = well fitted inhibition curve with a large enough effect; inconclusive = small, poorly fitted or top-dose-only effect; inactive = no such curve, though single readings can be large or run the other way.
SMILES,L3MBTL1 block,HP1b binding inh,KDM4E inh,JMJD2A Tudor inh,BAZ2B inh,PI5P4Ka inh
CC(C)(C)c1ccc(C(=O)N2CCCC(c3nc4c(nnn4Cc4cccc(F)c4)c(=O)[nH]3)C2)cc1 (configuration not stated),.,-,.,-,?,.
COCc1nn2c(=O)cc(N3CCNCC3)nc2s1,.,.,.,-,.,.
COc1cccc(/C=N/NC(=O)CNC(=O)CCc2ccccc2)c1O,-,-,3.98µM,-,-,-
CC(=O)N1CCN(S(=O)(=O)c2ccc(C)cc2)C1C (configuration not stated),-,-,.,-,-,-
Cc1ccccc1N1CC(c2nnc(NC(=O)c3ccco3)s2)CC1=O (configuration not stated),.,-,.,-,?,.
O=C(CCCN1C(=O)/C(=C/c2ccccc2)SC1=S)Nc1ccccc1O,-,-,-,-,-,-
O=C(CCNc1n[nH]c(=O)[nH]c1=O)N/N=C/c1ccc(C(F)(F)F)cc1,.,-,-,-,-,-
O=[S+]([O-])(c1ccc2c(c1)OCCO2)N1CCN([S+](=O)([O-])c2c(F)cc(F)cc2Br)CC1,.,.,.,-,.,.
Cc1ccc(NC(=O)COC(=O)c2ccc3ncsc3c2)c(C)c1,.,.,.,.,.,-
O=C(Cn1cc(C(F)(F)F)ccc1=O)Nc1ccc(N2CCOCC2)cc1,-,-,-,-,-,-
Clc1ccc(-c2noc(-c3cccnc3N3CCN(c4ccccc4)CC3)n2)cc1,.,-,.,-,-,.
CCN(CC)C(=O)CSc1nc2cc3c(cc2c(=O)n1Cc1ccc(OC)cc1)OCO3,.,-,-,79µM,56µM,-
C=CC[n+]1c(/C=C2\C=Cc3cc(C)ccc3N2CC)ccc2ccccc21,?,?,?,50.1µM,35.5µM,-
COc1cccc(C2/C(=C(\O)c3ccc4c(c3)OCCO4)C(=O)C(=O)N2CC2CCCO2)c1 (configuration not stated),.,-,.,22µM,-,-
C[n+]1c(/C=C/c2ccc(O)cc2)ccc2ccccc21,.,?,.,-,-,-
CCOc1ccc(NC(=O)Cc2csc(COc3cccc(C)c3)n2)cc1,.,-,.,-,-,.
O=C(O)C1C2C=CC(C2)C1C(=O)NCc1ccccn1 (configuration not stated),-,.,-,.,?,.
CCOc1ccc(S(=O)(=O)Nc2ccc3c(c2)CCCN3S(=O)(=O)c2ccc(C)cc2)cc1,.,-,.,-,56µM,.
CC(C)C[C@@H](CNCC(=O)[C@H](CC(C)C)NC(=O)c1[nH]cnc1C(=O)N[C@H](CN)CC(C)C)NC(=O)c1nc[nH]c1C(=O)N[C@@H](CC(=O)O)C(=O)O,.,-,.,79µM,.,-
CCCC(=O)Nc1nc(C)c(-c2csc(Nc3ccccc3C)n2)s1,-,-,-,?,?,-
C[C@@H](c1ccccc1)N1C[C@H](COCc2ccccc2)Oc2cc(N3CC[C@H](N(C)C)C3)ccc2S1(=O)=O,.,.,.,.,.,-
COc1ccc(-c2cc(=O)c3c(O)c(OC)c(OC)c(OC)c3o2)cc1OC,.,.,-,.,.,.
CCc1ccc(CN2CCSCC2)cc1,-,?,.,2.2µM,?,-
O=C(COC(=O)c1ccccn1)NCCc1ccc(Cl)cc1,-,-,.,-,.,-
Cc1cc2nnc(SC3CCOC3=O)n2c2ccccc12 (configuration not stated),-,-,?,10µM,-,.
SMILES,L3MBTL1 block,HP1b binding inh,KDM4E inh,JMJD2A Tudor inh,BAZ2B inh,PI5P4Ka inh
COc1ccc(C(=O)CSc2cc(C)[nH]c(=O)n2)cc1,.,-,.,?,50µM,-63
Cc1ccccc1OCC(=O)Nc1nnc(-c2ccncc2)s1,-,-,?,-,-,-
C#CCOCCOCCOCCNc1nc(N2CCN(C(=O)[C@H](CCC(=O)O)n3cc([C@@H](N)CC(N)=O)nn3)CC2)nc(N2CCN(C(=O)[C@H](CCC(=O)O)n3cc([C@@H](N)CC(N)=O)nn3)CC2)n1,?,-,.,20µM,.,-
C=CCc1ccccc1OCC(O)CN1CCN(Cc2ccc3c(c2)OCO3)CC1 (configuration not stated),-,-,-,-,56µM,-
COc1ccc(-n2ncc3c(NCc4ccccn4)ncnc32)cc1,-,-,?,14µM,?,-
CCOc1ccc(C(=O)NC2CCCCCCC2)cc1,.,-,.,-,.,-
Cc1ccc(C)c(N2CCN(C(=O)C3CCN(C(=O)c4cc5sccc5n4C)CC3)CC2)c1,.,-,.,?,25µM,.
Nc1ccccc1Nc1cc(-c2ccccc2)nn1-c1cccc(Cl)c1,?,45µM,?,20µM,11µM,-
COc1ccc(C(=O)c2cn(Cc3ccccc3F)c3ccc(F)cc3c2=O)cc1,.,-,.,-,79.4µM,.
COC(=O)Cc1ccc(O)c(N)c1,-,?,-,10µM,-,?
Cc1ccccc1-n1c(-c2ccco2)n[nH]c1=S,-,-,?,3.2µM,-,-
CC(C)(C)NC(=S)N/N=C\c1ccc(-c2ccc([N+](=O)[O-])cc2)o1,-,-,-,?,?,-
COc1ccccc1NC(=O)C1=C(C)Nc2ncnn2C1c1ccc[nH]1 (configuration not stated),.,-,.,56µM,?,.
COC(=O)c1ccc(N2CCc3ccccc32)c([N+](=O)[O-])c1,.,?,.,14.1µM,7.94µM,-
CCN(CC)CCOC(=O)c1ccc(NC(=O)CCCN2C(=O)/C(=C\c3cccs3)SC2=S)cc1,.,?,.,25µM,20µM,-
O=C(NC1CCCC1)c1ncn[nH]1,?,-,-,32µM,45µM,-
Cc1cc(/C=C\c2ccc3cc(N(C)C)ccc3[n+]2C)c(C)n1-c1ccccc1,32µM,?,?,50µM,13µM,?
Clc1cc(Br)ccc1OCCCNCc1ccccc1,-,?,?,2.8µM,?,-
COc1cc(NC(=O)CN2C(=O)CN(C)C(=O)c3ccccc32)cc(OC)c1OC,.,-,.,-,-,.
COc1cc(CNCc2ccccn2)ccc1OCC(=O)NC(C)(C)C,-,-,-,?,50µM,-
COc1ccc(-c2cc(C(=O)NCc3ccco3)c3ccccc3n2)cc1,-,-,.,-,-,-
Cc1ccc(C(=O)C(C)OC(=O)Cc2n[nH]c(=O)c3ccccc23)cc1 (configuration not stated),-,-,.,-,-,-
COc1cc(/C=N/N2CCN(c3ccccc3)CC2)cc(OC)c1OC(C)=O,-[2.29 µM],?,.,56µM,45µM,-
Fc1ccc(NCc2nc3ccccc3n2CCOc2ccccc2Cl)cc1,.,-,.,-,-,.
COc1ccc(CNC(=O)C2CCN(S(=O)(=O)N3CCCC3)CC2)c(OC)c1,.,-,.,-,-,-
O=S(=O)(c1ccc(Br)cc1)N1CCn2cccc2C1c1ccc(Br)cc1 (configuration not stated),.,-,.,-,-,.
Nc1nnnn1/N=C/c1ccc(Br)cc1,-,-,.,-,-,-
Cc1ncc(CO)c(/C=N/NC(=O)c2cc(Br)ccc2O)c1O,.,-,?,79µM,11µM,-
